Assay results reported in PubChem BioAssay AID602245 (The Scripps Research Institute Molecular Screening Center, 2012).
Active and inactive are the calls of the source.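 The calls were made as follows: active = compound that raised the calcium level needed for half-maximal fiber tension by more than 10% versus solvent alone; inactive = the rest.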

Test: calcium desensitizers of cardiac fiber tension, late-stage follow-up, mechanism study for cardiac RTF inhibitor project, permeabilized porcine cardiac fibers, force transducer, powder samples (AID 602245)
Conditions: pig permeabilized cardiac fiber tension, pCa50 shift, at 10 µM; delta pCa50: measured here: shift in calcium sensitivity, stronger effect = lower value; fold change of Ca2+ KD: stronger effect = higher value; maximal force change: measured here: effect on maximal fiber force

With `NCCCCCCNS(=O)(=O)c1cccc2c(Cl)cccc12` the delta pCa50 was -0.116, the fold change of Ca2+ KD was 1.31 (active) and the maximal force change was -4.5%.
